Assay [1] can be described thus: qHTS assay to test for compound auto fluorescence at 535 nm (green) in HEK293 cells (AID 720680).
Assay [2] is described as follows: qHTS assay to test for compound auto fluorescence at 460 nm (blue) in HEK293 cell free culture (AID 720681). An outline of the steps:
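Test compounds were pinned into cell-free culture medium (DMEM with 10% FBS) and fluorescence was read directly at Ex/Em 405/460 nm. Signals were expressed as fluorescence equivalents of triamterene, with DMSO vehicle as control.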

Assay [3] in a line: qHTS assay to test for compound auto fluorescence at 535 nm (green) in HEK293 cell free culture (AID 720682). In a few lines: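 Fluorescein serves as the green reference fluorophore; each compound's intrinsic emission at 535 nm (excitation 485 nm) is reported as an equivalent amount of that dye, measured in serum-containing DMEM without cells.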
In general terms: Quantitative high-throughput screening tests each substance at several concentrations.

The nature of assay [4]: qHTS assay to test for compound auto fluorescence at 590 nm (red) in HEK293 cell free culture (AID 720683). An outline of the steps:
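Tox21 10K library compounds were pinned into cell-free DMEM with 10% FBS and fluorescence was read at excitation 540 nm. Activity is expressed as Rose Bengal sodium equivalency.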

A short description of assay [5]: qHTS assay to test for compound auto fluorescence at 590 nm (red) in HepG2 cell free culture (AID 720684). An outline of the steps: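 Measured in medium alone (MEM containing 10% FBS) following pintool addition of compound; emission at 590 nm with 540 nm excitation, referenced to Rose Bengal sodium.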
A short description of assay [6]: qHTS assay to test for compound auto fluorescence at 460 nm (blue) in HepG2 cell free culture (AID 720685). In a few lines:
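Compound (23 nL) or DMSO pinned into cell-free MEM with 10% FBS; blue fluorescence read at 405/460 nm excitation/emission, expressed as auto-fluorescence equivalency to triamterene.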

A short description of assay [7]: qHTS assay to test for compound auto fluorescence at 535 nm (green) in HepG2 cell free culture (AID 720686).
Assay [8] in a line: qHTS assay to test for compound auto fluorescence at 460 nm (blue) in HepG2 cells (AID 720687). In a few lines:
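Cells (2,000/well in MEM with 10% FBS) attached overnight at 37 C, then were exposed to compound or DMSO for 1 hr at 37 C, 5% CO2. Fluorescence read at Ex/Em 405/460 nm, expressed as triamterene-equivalent signal.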

The target in assay [9] is Glucocorticoid receptor (Homo sapiens) (UniProt P04150). The experiment in a line: qHTS assay to identify small molecule agonists of the glucocorticoid receptor (GR) signaling pathway (AID 720691; active means well fitted activation curve with a large enough effect in the signal ratio in the repeat runs, not every such curve was filed as active; the % refers to the signal ratio). The following applies: GR-bla HeLa, beta-lactamase reporter ratio, 18 h; activation: at 62.4 µM (top of the series). In a few lines:
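qHTS in GR-bla HeLa cells: 4 h settling at 37 C/5% CO2, 18 h compound incubation at 37 C, 2 h LiveBLAzer B/G FRET substrate at room temperature, fluorescence intensity measured.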

The target is the same in assay [10]. The experiment in a line: qHTS assay to identify small molecule antagonists of the glucocorticoid receptor (GR) signaling pathway (AID 720692; active means well fitted inhibition curve with a large enough effect in the signal ratio in the repeat runs, not every such curve was filed as active; the % refers to the signal ratio; further: potency means the concentration at half of the fitted maximal effect). In a few lines: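 Inhibition of glucocorticoid signalling is measured in HeLa cells with a GRE-controlled beta-lactamase reporter; cells are co-treated with compound and 5 nM dexamethasone (final) for 18 h before FRET substrate readout.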

Our source for the Potency and outcome values is PubChem BioAssay (Tox21).

Inconclusive results are not listed. Active and inactive are the calls of the source. Unless noted, the call rests on the fitted dose curve; in most records, active means well fitted curve in the direction sought with a large enough effect in the repeat runs; inconclusive means weak or mixed curves; inactive means flat fitted curve, though single readings scatter.

Sequence of Glucocorticoid receptor (Homo sapiens) (P04150 whole entry, looked up): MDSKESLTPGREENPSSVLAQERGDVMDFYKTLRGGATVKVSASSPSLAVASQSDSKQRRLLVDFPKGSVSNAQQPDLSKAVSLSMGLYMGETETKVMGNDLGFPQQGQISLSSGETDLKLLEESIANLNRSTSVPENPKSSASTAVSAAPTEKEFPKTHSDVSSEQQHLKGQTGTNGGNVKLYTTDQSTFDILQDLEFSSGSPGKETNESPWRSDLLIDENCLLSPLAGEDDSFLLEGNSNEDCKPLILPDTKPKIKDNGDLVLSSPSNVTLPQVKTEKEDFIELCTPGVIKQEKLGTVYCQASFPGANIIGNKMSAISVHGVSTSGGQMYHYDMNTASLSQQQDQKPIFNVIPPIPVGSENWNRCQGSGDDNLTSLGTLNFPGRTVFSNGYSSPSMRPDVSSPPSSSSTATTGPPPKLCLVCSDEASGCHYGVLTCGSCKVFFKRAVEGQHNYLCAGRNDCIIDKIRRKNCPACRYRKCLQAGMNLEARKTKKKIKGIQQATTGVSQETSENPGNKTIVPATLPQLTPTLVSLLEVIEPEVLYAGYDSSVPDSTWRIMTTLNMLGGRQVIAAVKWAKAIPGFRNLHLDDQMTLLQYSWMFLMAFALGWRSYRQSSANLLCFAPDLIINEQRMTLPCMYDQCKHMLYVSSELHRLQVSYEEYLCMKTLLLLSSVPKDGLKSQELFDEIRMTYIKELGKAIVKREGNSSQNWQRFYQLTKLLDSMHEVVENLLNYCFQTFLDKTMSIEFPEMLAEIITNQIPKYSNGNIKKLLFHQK

As for `O=C(c1cc2ccccc2o1)N1CCN(Cc2ccccc2)CC1`, the Potency entry in assay [1], in assay [2], in assay [3], in [4], in assay [5] and in assay [7] was “inactive” in each case. Moreover, the Potency entry in assay [9] is “inactive”. Further, the call in [6] and in [8] was inactive.
On to `[O]=[Bi][O]C(=O)[O][Bi]=[O]`, for which the Potency result in assay [1], in [2], in [3], in assay [4], in assay [5] and in assay [7] was “inactive” throughout. Also, the Potency result in [9] and in assay [10] was “inactive” in each case. Further, the compound was classed as inactive in assay [6] and in assay [8].
Regarding `CC1=C[C@H](O)CC(C)(C)[C@H]1/C=C/C(C)=C/C=C/C(C)=C/C=C/C=C(C)/C=C/C=C(C)/C=C/C1=C(C)C[C@@H](O)CC1(C)C`, the Potency result in assay [1], in assay [2], in assay [3], in assay [4], in assay [5] and in assay [7] was “inactive” in each case. In addition, the Potency result in [9] is “inactive”. Moreover, the call in assay [6] and in [8] was inactive. Further, the Potency in assay [10] is 23.9 µM (active).
Take `CC(CN1c2ccccc2Sc2ccc(S(=O)(=O)N(C)C)cc21)N(C)C` (centres undefined): the Potency result in assay [1], in assay [2], in assay [3], in [4], in assay [5] and in assay [7] was “inactive” throughout. Besides, the Potency result in assay [9] and in assay [10] was “inactive” throughout. Moreover, the outcome in assay [6] and in assay [8] was inactive.
In the case of `CC(C)N=c1cc2n(-c3ccc(Cl)cc3)c3ccccc3nc-2cc1Nc1ccc(Cl)cc1`, the Potency result in assay [1], in [2], in [3], in assay [4], in assay [5] and in assay [7] was “inactive” in each case. The Potency result in [9] is “inactive”. The compound was classed as inactive in assay [6] and in assay [8].
As to `CO[C@H]1C[C@@H]2CC[C@@H](C)[C@@](O)(O2)C(=O)C(=O)N2CCCC[C@H]2C(=O)O[C@H]([C@H](C)C[C@@H]2CC[C@@H](OCCO)[C@H](OC)C2)CC(=O)[C@H](C)/C=C(\C)[C@@H](O)[C@@H](OC)C(=O)[C@H](C)C[C@H](C)/C=C/C=C/C=C/1C`, the Potency entry in assay [1], in assay [2], in assay [3], in [4], in [5] and in assay [7] was “inactive” in each case. Also, in assay [9], the Potency entry is “inactive”. The compound was classed as inactive in assay [6] and in assay [8]. Besides, the Potency in assay [10] was 7.56 µM (active).
For `O=C(O[C@H]1CN2CCC1CC2)N1CCc2ccccc2[C@@H]1c1ccccc1`, the Potency result in [1], in [2], in [3], in assay [4], in assay [5] and in [7] was “inactive” throughout. Besides, the Potency result in [9] and in assay [10] was “inactive” each time. Moreover, the compound was called inactive in [6] and in [8].
With `Cc1cccc(C)c1Nc1ncccc1C(=O)O`, the Potency result in assay [1], in assay [2], in assay [3], in assay [4], in assay [5] and in assay [7] was “inactive” in each case. Moreover, the Potency entry in assay [9] and in [10] was “inactive” each time. Also, the result in [6] and in assay [8] was inactive.
As for `CCC(=O)NCCC1CCc2ccc3c(c21)CCO3` (centres undefined), the Potency entry in assay [1], in assay [2], in assay [3], in assay [4], in [5] and in assay [7] was “inactive” throughout. Further, the Potency entry in assay [9] and in assay [10] was “inactive” in each case. Besides, the call in assay [6] and in assay [8] was inactive.
As to `Nc1ncnc2c1ncn2[C@@H]1O[C@H](COP(=O)(O)OP(=O)(O)OP(=O)(O)O)[C@@H](O)[C@H]1O`, the Potency entry in [1], in assay [2], in [3], in assay [4], in [5] and in assay [7] was “inactive” each time. The Potency entry in [9] is “inactive”. Besides, the outcome in [6] and in assay [8] was inactive.
Consider `CCCCC(C)(O)C/C=C/[C@H]1[C@H](O)CC(=O)[C@@H]1CCCCCCC(=O)OC` (some centres undefined), for which the Potency entry in [1], in assay [2], in assay [3], in assay [4], in [5] and in [7] was “inactive” in each case. Also, in [9], the Potency result was “inactive”. Moreover, the outcome in assay [6] and in [8] was inactive.
In the case of `O=C(O)c1cc(O)c2c(c1)[O][Bi][O]2`, the Potency entry in assay [1], in assay [2], in assay [3], in assay [4], in assay [5] and in assay [7] was “inactive” throughout. The Potency result in assay [9] is “inactive”. Also, the outcome in assay [6] and in assay [8] was inactive.
For the compound `Nc1ncnc(Nc2ccc(Cl)cc2)n1`, the Potency result in [1], in [2], in [3], in assay [4], in [5] and in [7] was “inactive” in each case. Besides, the Potency result in [9] and in assay [10] was “inactive” each time. Also, the result in assay [6] and in assay [8] was inactive.
Consider `CCCCCCCCCCCC(=O)N(CCO)CCO`, for which the Potency result in assay [1], in [2], in [3], in assay [4], in assay [5] and in assay [7] was “inactive” throughout. In addition, in assay [9], the Potency entry is “inactive”. The compound was classed as inactive in assay [6] and in assay [8].
Take `O=c1[nH]cnc2[nH]cc(CN3CCCCC3)c12`: the Potency entry in [1], in assay [2], in assay [3], in assay [4], in assay [5] and in assay [7] was “inactive” in each case. Also, the Potency entry in assay [9] and in [10] was “inactive” throughout. Further, the compound was classed as inactive in assay [6] and in [8].
For the compound `CC(C)CN(C[C@@H](OP(=O)(O)O)[C@H](Cc1ccccc1)NC(=O)O[C@H]1CCOC1)S(=O)(=O)c1ccc(N)cc1`, the Potency result in [1], in assay [2], in assay [3], in assay [4], in assay [5] and in assay [7] was “inactive” throughout. Also, the Potency entry in [9] and in [10] was “inactive” each time. Further, the outcome in assay [6] and in assay [8] was inactive.
Regarding `COc1ccc(C(=O)Nc2ccccc2CCC2CCCCN2C)cc1` (centres undefined), the Potency result in assay [1], in [2], in assay [3], in [4], in assay [5] and in assay [7] was “inactive” in each case. Moreover, the Potency result in assay [9] and in assay [10] was “inactive” each time. Further, the outcome in assay [6] and in assay [8] was inactive.
With `Cc1cc(C)c(NC(=O)C[C@H](CC(=O)O)c2cccc3ccccc23)c(C(=O)N2CCC3(CCCC3)CC2)c1`, the Potency entry in [1], in assay [2], in [3], in assay [4], in assay [5] and in [7] was “inactive” in each case. The Potency result in assay [9] is “inactive”. The outcome in assay [6] and in assay [8] was inactive. Moreover, the Potency in assay [10] was 10.7 µM (active).
For `O=C(OCCO)c1ccccc1O`, the Potency entry in [1], in [2], in assay [3], in [4], in assay [5] and in assay [7] was “inactive” each time. Moreover, the Potency entry in assay [9] and in assay [10] was “inactive” throughout. For the same compound, the call in assay [6] and in assay [8] was inactive.
